In the supplement of paper PMC11732987, “Enantioselective OTUD7B fragment discovery through chemoproteomics screening and high-throughput optimisation” (Communications Chemistry, 2025):

What was measured:
Assay in all cases: log2 ratio of Biotin-Ahx-Ub-VS probe labelling (fragment/DMSO); higher = less target engagement (more negative = stronger competition), active = hit call of the paper (q ≤ 0.05, log2 ratio ≤ -1)
Settings in all cases: compound concentration: 200 uM; treatment time: 3 h
ALG13 = target: T1, ALG13 (UniProt Q9NP73)
T1 sequence (whole entry): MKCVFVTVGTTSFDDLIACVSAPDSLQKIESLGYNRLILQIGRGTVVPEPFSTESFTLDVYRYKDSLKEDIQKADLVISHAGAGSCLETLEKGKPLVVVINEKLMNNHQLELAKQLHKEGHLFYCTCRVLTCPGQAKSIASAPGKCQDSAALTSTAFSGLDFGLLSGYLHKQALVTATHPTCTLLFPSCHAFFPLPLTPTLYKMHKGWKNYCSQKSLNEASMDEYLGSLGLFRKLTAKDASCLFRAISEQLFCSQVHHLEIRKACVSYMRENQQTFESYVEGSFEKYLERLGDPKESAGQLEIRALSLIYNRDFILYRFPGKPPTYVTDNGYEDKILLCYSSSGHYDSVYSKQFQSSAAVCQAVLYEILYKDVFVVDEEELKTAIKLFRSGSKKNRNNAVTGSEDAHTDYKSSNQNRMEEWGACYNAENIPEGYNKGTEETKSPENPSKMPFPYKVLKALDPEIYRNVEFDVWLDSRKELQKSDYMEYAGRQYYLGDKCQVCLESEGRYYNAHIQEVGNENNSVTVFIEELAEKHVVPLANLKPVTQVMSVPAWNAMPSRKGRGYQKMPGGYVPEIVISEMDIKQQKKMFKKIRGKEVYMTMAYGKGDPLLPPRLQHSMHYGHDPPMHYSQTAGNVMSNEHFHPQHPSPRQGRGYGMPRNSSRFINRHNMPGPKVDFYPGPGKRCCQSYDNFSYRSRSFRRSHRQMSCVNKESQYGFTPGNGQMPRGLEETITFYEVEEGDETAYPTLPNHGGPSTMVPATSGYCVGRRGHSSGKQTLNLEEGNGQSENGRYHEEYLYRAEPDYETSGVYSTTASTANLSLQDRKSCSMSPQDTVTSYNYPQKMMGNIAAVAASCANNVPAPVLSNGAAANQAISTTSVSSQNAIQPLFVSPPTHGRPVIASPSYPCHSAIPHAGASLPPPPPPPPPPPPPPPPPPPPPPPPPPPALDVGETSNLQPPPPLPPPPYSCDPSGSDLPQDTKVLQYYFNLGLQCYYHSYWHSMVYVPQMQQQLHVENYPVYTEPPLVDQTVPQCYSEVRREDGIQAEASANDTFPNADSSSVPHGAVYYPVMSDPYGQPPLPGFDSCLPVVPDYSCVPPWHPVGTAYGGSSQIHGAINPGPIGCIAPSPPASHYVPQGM
Outline: (§1)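 Using Biotin-Ahx-Ub-VS at 0.5 µM final for 1 h, DUBs were labelled in HEK293T lysate (495 µg per sample) that had first been treated in triplicate with fragment at 200 µM or vehicle for 3 h. NeutrAvidin enrichment, LysC and trypsin digestion and diaPASEF LC-MS/MS followed. Spectronaut label-free quantities were global-median-normalised. Values are average log2 fragment/vehicle ratios by unpaired t-test, using proteins with ≥2 unique peptides.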

ATXN3 = ATXN3 (UniProt P54252)
Chain of ATXN3 (P54252 whole entry): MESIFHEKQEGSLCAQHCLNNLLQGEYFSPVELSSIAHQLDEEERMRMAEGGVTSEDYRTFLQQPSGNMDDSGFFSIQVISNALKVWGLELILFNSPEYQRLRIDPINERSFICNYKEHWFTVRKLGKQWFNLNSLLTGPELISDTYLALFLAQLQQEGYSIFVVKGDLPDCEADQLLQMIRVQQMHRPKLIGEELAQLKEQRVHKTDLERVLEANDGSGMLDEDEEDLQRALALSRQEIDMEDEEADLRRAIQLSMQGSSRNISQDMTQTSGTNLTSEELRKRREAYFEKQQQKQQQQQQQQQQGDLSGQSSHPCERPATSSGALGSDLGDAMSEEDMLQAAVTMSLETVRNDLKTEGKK
Outline: as §1

BAP1 = target: T2, BAP1 (UniProt Q92560)
T2 sequence (whole entry): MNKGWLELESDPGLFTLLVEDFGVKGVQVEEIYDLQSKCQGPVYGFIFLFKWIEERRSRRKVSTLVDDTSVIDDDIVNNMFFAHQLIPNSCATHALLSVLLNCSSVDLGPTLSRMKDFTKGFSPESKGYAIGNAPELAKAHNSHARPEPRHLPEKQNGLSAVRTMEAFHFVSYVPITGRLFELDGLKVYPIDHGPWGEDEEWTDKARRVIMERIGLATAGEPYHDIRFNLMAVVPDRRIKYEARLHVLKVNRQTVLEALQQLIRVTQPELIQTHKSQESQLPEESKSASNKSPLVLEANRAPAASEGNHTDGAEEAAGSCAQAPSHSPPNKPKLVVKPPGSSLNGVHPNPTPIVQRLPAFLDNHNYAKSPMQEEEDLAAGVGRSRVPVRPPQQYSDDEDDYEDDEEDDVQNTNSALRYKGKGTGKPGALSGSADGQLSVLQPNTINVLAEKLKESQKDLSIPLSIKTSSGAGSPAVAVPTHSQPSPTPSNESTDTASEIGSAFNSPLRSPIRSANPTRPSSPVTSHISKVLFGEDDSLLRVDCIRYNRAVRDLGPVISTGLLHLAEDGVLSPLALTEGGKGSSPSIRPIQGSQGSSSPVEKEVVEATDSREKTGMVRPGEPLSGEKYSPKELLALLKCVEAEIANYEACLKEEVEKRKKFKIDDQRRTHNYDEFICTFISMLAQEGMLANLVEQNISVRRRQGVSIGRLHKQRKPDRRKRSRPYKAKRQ
Outline: as §1

EIF3F = EIF3F (UniProt O00303)
Chain of EIF3F (O00303 whole entry): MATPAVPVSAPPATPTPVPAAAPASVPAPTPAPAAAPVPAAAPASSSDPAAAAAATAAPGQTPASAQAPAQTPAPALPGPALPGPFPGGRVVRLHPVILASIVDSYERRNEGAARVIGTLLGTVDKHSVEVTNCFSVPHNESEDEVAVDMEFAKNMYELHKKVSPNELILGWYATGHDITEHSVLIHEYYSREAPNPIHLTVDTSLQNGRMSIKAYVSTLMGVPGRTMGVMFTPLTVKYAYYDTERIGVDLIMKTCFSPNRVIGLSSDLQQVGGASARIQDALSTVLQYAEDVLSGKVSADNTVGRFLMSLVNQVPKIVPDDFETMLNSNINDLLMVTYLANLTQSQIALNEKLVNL
Outline: as §1

EIF3H = EIF3H (UniProt O15372)
Chain of EIF3H (O15372 whole entry): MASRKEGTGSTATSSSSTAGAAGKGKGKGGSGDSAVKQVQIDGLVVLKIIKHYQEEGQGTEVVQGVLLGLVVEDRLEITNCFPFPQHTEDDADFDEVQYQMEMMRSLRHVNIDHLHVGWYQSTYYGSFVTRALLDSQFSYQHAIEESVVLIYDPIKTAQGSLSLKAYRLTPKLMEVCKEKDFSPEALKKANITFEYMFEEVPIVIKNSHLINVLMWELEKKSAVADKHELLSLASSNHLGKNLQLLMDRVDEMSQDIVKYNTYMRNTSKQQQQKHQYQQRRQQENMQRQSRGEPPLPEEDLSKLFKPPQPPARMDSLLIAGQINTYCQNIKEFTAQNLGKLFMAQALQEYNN
Outline: as §1

FAM105A = target: T3, FAM105A (UniProt Q9NUU6)
T3 sequence (whole entry): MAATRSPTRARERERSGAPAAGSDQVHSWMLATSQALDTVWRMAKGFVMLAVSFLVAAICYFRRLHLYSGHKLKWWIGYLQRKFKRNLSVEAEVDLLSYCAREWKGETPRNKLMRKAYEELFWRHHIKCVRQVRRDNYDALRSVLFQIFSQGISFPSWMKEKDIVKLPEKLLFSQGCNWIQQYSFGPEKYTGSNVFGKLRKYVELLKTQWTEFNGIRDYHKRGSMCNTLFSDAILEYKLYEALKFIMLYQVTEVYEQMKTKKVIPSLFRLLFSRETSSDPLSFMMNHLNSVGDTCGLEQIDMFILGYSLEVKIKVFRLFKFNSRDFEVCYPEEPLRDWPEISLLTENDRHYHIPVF
Outline: as §1

OTUB1 = OTUB1 (UniProt Q96FW1)
Chain of OTUB1 (Q96FW1 whole entry): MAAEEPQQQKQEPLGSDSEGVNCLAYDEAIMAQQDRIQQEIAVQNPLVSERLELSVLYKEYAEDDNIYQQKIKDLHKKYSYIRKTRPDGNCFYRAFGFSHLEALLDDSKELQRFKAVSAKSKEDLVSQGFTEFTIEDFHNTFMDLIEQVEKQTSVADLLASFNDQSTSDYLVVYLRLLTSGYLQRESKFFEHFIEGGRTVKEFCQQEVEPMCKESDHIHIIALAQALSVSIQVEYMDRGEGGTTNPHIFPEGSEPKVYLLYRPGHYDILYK
Outline: as §1

OTUD4 = target: T4, OTUD4 (UniProt Q01804)
T4 sequence (whole entry): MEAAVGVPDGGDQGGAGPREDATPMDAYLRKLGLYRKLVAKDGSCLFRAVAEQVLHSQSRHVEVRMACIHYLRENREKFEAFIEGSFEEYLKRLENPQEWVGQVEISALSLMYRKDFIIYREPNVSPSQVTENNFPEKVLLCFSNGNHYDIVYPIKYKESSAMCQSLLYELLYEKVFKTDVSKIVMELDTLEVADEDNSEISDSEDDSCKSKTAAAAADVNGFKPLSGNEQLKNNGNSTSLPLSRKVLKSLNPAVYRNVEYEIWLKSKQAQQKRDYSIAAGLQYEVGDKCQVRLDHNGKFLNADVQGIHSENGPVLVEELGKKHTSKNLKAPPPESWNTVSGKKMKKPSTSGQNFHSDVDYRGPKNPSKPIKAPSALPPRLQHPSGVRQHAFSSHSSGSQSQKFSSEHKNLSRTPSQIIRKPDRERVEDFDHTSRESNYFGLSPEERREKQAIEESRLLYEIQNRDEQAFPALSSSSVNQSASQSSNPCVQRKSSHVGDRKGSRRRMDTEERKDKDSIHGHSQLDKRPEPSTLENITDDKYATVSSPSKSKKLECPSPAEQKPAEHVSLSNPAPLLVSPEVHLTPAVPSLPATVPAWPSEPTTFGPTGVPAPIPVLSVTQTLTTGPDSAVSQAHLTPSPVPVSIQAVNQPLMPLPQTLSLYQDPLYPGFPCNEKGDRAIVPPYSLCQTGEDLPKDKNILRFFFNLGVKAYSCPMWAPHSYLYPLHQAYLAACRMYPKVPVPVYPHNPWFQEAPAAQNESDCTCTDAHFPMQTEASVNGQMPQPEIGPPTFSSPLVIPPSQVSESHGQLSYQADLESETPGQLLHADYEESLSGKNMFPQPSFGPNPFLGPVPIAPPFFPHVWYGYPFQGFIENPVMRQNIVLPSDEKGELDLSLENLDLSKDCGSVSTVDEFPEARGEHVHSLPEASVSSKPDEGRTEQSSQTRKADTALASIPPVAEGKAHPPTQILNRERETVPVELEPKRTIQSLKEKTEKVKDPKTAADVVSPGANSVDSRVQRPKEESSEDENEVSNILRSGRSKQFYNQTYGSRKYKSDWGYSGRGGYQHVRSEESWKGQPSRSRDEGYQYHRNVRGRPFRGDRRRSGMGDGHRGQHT
Outline: as §1

OTUD5 = target: T5, OTUD5 (UniProt Q96G74)
T5 sequence (whole entry): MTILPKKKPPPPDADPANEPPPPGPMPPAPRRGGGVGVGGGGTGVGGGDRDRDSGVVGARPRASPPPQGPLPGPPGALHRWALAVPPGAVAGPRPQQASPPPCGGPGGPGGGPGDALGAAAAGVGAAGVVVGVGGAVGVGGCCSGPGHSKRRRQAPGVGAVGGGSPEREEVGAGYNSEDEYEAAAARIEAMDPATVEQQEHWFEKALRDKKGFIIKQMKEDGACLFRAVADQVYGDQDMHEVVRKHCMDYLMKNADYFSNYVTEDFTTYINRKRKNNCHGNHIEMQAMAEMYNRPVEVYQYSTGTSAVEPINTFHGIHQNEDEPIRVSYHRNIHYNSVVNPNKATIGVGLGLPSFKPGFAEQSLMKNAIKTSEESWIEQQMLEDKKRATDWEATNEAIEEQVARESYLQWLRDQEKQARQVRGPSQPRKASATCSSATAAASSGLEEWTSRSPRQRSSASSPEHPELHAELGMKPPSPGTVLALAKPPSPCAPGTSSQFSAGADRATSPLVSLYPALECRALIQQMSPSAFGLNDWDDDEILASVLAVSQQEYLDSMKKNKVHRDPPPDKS
Outline: as §1

Measured: log2 ratio of Biotin-Ahx-Ub-VS probe labelling

Cc1cccc(NC(=O)CCl)c1C
active: BAP1 -3.21
inactive: ALG13 0.138 | ATXN3 -0.243 | EIF3F -0.272 | EIF3H 0.00998 | FAM105A 0.19 | OTUB1 0.0184 | OTUD4 -0.0599 | OTUD5 -0.394
